In all, about 25,000 sequences were measured (“ln(normalized median fluorescence intensity)”: median about 7.1, highest 2% from about 10 on). The list comes from a sample in which the highest values are over-represented; it also holds similar and randomly drawn sequences.
tested on: PfSIP2 AP2 domain 1 (GST-tagged); test: gcPBM binding intensity (ln(normalized median fluorescence intensity)); higher = stronger DNA binding
Procedure, shortened: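 The binding buffer was 1× PBS containing 1% milk, 0.2 mg/ml BSA, 0.5% salmon testes DNA and 0.03% Triton X-100. In it, GST-tagged P. falciparum DNA-binding domains expressed in E. coli were applied for 1 h to an Agilent 4 × 180k array of primer-extended double-stranded 36-bp intergenic genomic probes plus negative controls. Binding intensity, read with Alexa488 anti-GST antibody and a 488 nm scan, is the highest Masliner-normalised natural-log median intensity across replicate spots of either probe orientation.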

Row | Sequence | gcPBM binding intensity (ln)
1 | AATACAATAAAATAGTGTACATATATATTATGTATA [XGTACX_site8258] | 6.93
2 | ATTGTGCACTTATATGCACACATTTTAGTTTTTTTT [CACACA_site2028] | 10.6
3 | TGTATTAAAAATTTGGTGCAACTTTTACATAATAAT | 10.5
4 | TTTTTTTTTATAAATACACACGTACGGGTGCATAAC [CACACA_site8444] | 11.3
5 | ATATAATCAACTGCAAAGGTTTAAAAGGAAAAAATA [CACACA_negctrl_site989] | 6.79
6 | TAAAAATAAATAAATACATGCACCAAAAATAAATTT [TGCATGCA_site801] | 10.2
7 | AAAATTATACACACACGTACATATAAATAGAAATAT [XGTACX_site1753] | 7.12
8 | TTCTTTGCTTTTCAAACACACAAAAGTTATTATATT [CACACA_site521] | 7.22
9 | GCAAAGCACAAATATGCATGTAGATATAGAATAATG [TGCATGCA_site382] | 7.68
10 | TTTTAAAAAAATAAAAAATAATAAAAAAAATAAAAA [CACACA_negctrl_site1693] | 6.76
11 | TTCATTTTATTTTAAGTGCATATTTTTATTTTTTTG | 8.27
12 | ATATATATTAATTTTGTGCACAAATGGAAATGTTTG [GTGCAC_site9971] | 8.34
13 | AAATAATAAAGTATAACACACATATTTATTTATATA [CACACA_site7822] | 6.73
14 | ATATTTTATATATTTGTGCACAATATTATAATATAT | 8.63
15 | CTTTCTATATAAAATCGTACATATATAATATTATAT [XGTACX_site5807] | 7.3
16 | ATTAACTATCATAACACACACAGTAGACATATTTTT [CACACA_site1822] | 7.04
17 | TTTTAAAAACGGCATGCATGTAATACATGGAAGGAA [TGCATGCA_site480] | 7.46
18 | AGTGTGTGTAATAAAGTGCATTAAAAATGACACGTA | 8.55
19 | AAAATTAAAAATAACACACACATATATATATTTATA [CACACA_site2776] | 6.9
20 | AAAAAAAGAAATTAGGTGCATAGCATTAACCGATAA [GTGCAC_site9582] | 10.1
21 | ATATTATAATTGAAGGTGCAAAATGTAATATAGATA [GTGCAC_site9661] | 10.6
22 | AACATACCCATATACACACACACATAAATACAGATA [CACACA_site4744] | 7.3
23 | AAAATTATTTAGTAAGTGCAAAAAAAAAAAAAAAAA | 8.21
24 | GACAATTATATGTAGGTGCATATACAAATTTTTTAA | 10.9

Row | Sequence | gcPBM binding intensity (ln)
25 | AAATTAAAGATAAAAGTGCAAAATTATAAATTTATT | 7.97
26 | AGAACATGCAAACATGCACACAGAAAAAAAAAATAT [CACACA_site8442] | 8.26
27 | TTTTTTTTTAAGTTTGCACACATGGAAGACAAAAAT [CACACA_site2505] | 7.96
28 | GTCCTTCATCATATTTAACACACAGAGAAAAAGCGG [CACACA_site7979] | 7.68
29 | ATATTATAAAATAAAAGTACACAATTATATATATAT [XGTACX_site8812] | 8.6
30 | CATATTCCCCCCCACACACACACACGCATACATACC [CACACA_site7148] | 10.1
31 | ATCATATGTATGGTGGTGCATTATGCATGAATTTTA [GTGCAC_site9798] | 10.2
32 | ATATGACATAAAACATGTACATGTTCATAAATATAT [XGTACX_site1923] | 7.07
33 | ATATATATATTATATGCACACTAATAAGACTATTTA [CACACA_site5880] | 9.55
34 | TGTATGTATAATTGAGTGCACAGAAAAAAAAAAGAA | 10.5
35 | TATATTTTATATATGGTGCAACTTTTATTTAAATAA | 10.6
36 | TACATACATATATTATGTACATATTTTATTTTTATT [XGTACX_site1642] | 7.08
37 | TCTATATAATACCAATGTACATAGTTTTAAGCATAA [XGTACX_site1889] | 6.93
38 | ATATATGTATTTAATACACACAAAACTTTCATTCCA [CACACA_site3531] | 6.9
39 | ATATATATTAAAAATAGTACATATAATAAAAATCAT [XGTACX_site4265] | 7.11
40 | ATATCCATAATAAAAACATGCAACAGAAAAAAAAAA [TGCATGCA_site497] | 7.14
41 | TTATATGGCTCCATTTGTACGCATCCATGTTTTTAT [XGTACX_site6590] | 6.99
42 | TGTATATTTTAGTGATGTACTAATATTATTACTAAT [XGTACX_site3952] | 6.99
43 | TAAAAACAAAAATGTTGTACATAATATAAAACAATT [XGTACX_site6380] | 7.04
44 | TAATATATATATATGGTGCATTTAATTTATATATAA | 10.8
45 | TTTTTATTTTTTCAGTGTACATTTAAATTATCTTAT [XGTACX_site3905] | 6.98
46 | ATGGCATAAATATATGCACACACAAAAAAAAAAAAA [CACACA_site7902] | 7.06
47 | TTTAAAAAAAATATGTGTACTTAATATTTTCATATA [XGTACX_site7421] | 6.78
48 | ATTTTTCTAAAATACTGTACAAAGGTGCATAAAAAG [XGTACX_site4425] | 11.5
